From PubChem BioAssay (EPA / NIEHS)
Values joined by “and” are separate entries in the source; they are usually repeats but may differ in a detail not shown here. Identical values can stand only once. Active and inactive are the calls of the source. The calls were made as follows, unless noted: active = hit-call score of the fitted dose curve at least 0.9, where 1 is the maximum; inactive = score below 0.9.

How the values were obtained:
IYD (gene 389434) = test: CCTE_GLTED_hIYD: CCTE's human Iodotyrosine Deiodinase (xIYD) Inhibition Assay, Great Lakes Toxicology and Ecology Division (GLTED) Lab (AID 2284317; active = hit-call score of the fitted dose curve at least 0.9, where 1 is the maximum;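 also: cell-free human IYD enzyme made in baculovirus insect cells; iodide freed from monoiodotyrosine measured by cerium arsenite color change at 420 nm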)
Procedure, shortened: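 Human IYD expressed in a baculovirus-insect cell system was incubated 3 h with monoiodotyrosine and test chemical. Released iodide, separated on Dowex columns, was quantified by the Sandell-Kolthoff reaction at 420 nm; plates were normalized to MNT and DMSO/NaOH controls.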

[1] = CCTE_Deisenroth_5AR_NBTE_donor: CCTE's 5alpha-reductase NanoBRET Target Engagement Assay […], Deisenroth Lab (AID 2284319); conditions: actives raise or lower the signal
Procedure, shortened: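 In this secondary endpoint, donor luminescence from SRD5A2-NanoLuc in transfected HEK293T flags artifacts. Test chemical (10 nM - 29.9 uM) is present five hours, tracer the last two; mock-tracer wells run plate-matched; data fitted bidirectionally against DMSO.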

[2] = CCTE_Deisenroth_5AR_NBTE_acceptor: CCTE's 5alpha-reductase NanoBRET Target Engagement Assay - Autofluorescence Screen, Deisenroth Lab (AID 2284321); conditions: actives raise or lower the signal;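 also: compound fluorescence in the acceptor channel under 460 nm excitation flags autofluorescence artifacts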
Procedure, shortened: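 Acceptor-channel fluorescence flags artifacts, with excitation fixed at 460 nm. Nominal 100 uM chemical samples were read in triplicate runs, and signal changes were fitted in both directions relative to DMSO.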

SRD5A2 (gene 6716) = test: CCTE_Deisenroth_5AR_NBTE_ratio: CCTE's 5alpha-reductase NanoBRET Target Engagement Assay - Ratio, Deisenroth Lab (AID 2284322); conditions: actives raise or lower the signal
Procedure, shortened: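 Reverse-transfect HEK293T with pNLF1-C-SRD5A2, express 20 h. Pre-incubate cells with chemical 3 h (8-point series, 10 nM - 29.9 uM, duplicate). Add testosterone tracer, 2 h more. Add substrate/inhibitor, read donor and acceptor emission.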

SERPINA7 (gene 6906) = test: CCTE_GLTED_hTBG: CCTE's human Thyroxine-binding Globulin (TBG) Inhibition Assay, Great Lakes Toxicology and Ecology Division (GLTED) Lab (AID 2284343; active = hit-call score of the fitted dose curve at least 0.9, where 1 is the maximum;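 also: active chemicals lower fluorescence versus DMSO baseline by displacing probe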)
Procedure, shortened: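 Cell-free binding assay in which human TBG is incubated with test chemical for 2 hours and displacement of the fluorescent probe ANSA is read at 380 nm excitation/475 nm emission. Activity is fitted against DMSO as the negative control.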

[3] = read-out: TIMP metallopeptidase inhibitor 2 (TIMP2), TIMP2 (gene 7077); test: BSK_hDFCGF_TIMP2: BioMAP Diversity Plus: hDFCGF Assay for TIMP metallopeptidase inhibitor 2 (TIMP2) Biomarker Activity (AID 2284289); conditions: primary human foreskin fibroblasts
Procedure, shortened: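 Primary human foreskin fibroblasts in the hDFCGF system, dosed for 24 h; TIMP-2 level measured by ELISA, fitted in the positive direction against DMSO; cytotoxicity checked in parallel by sulforhodamine B total protein staining.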

[4] = read-out: Interleukin-1 alpha (IL1a), IL1A (gene 3552); test: BSK_IMphg_IL1a: BioMAP Diversity Plus: IMphg Assay for Interleukin-1 alpha (IL1a) Biomarker Activity (AID 2284290); conditions: primary human endothelial cells with macrophages
Procedure, shortened: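 Human venular endothelial cells co-cultured with macrophages, IMphg system. IL-1α is measured by ELISA 24 h after dosing and fitted in the positive direction against DMSO. Cytotoxicity is assessed by SRB staining of parallel cultures.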

[5] = read-out: E-selectin (Homo sapiens) (UniProt P16581); test: BSK_IMphg_ESelectin: BioMAP Diversity Plus: IMphg Assay for Eselectin Biomarker Activity (AID 2284291); conditions: primary human endothelial cells with macrophages
Procedure, shortened: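 Human venular endothelial cell–macrophage co-culture, E-selectin measured by ELISA 24 h after chemical dosing. Signal fitted in the positive direction against DMSO as negative control and baseline.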

[6] = BSK_IMphg_SRB: Viability Assessment in the BioMAP Diversity Plus: IMphg Assay (AID 2284292); conditions: primary human endothelial cells with macrophages;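 also: measured one day after compound addition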
Procedure, shortened: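 Human venular endothelial cells with macrophages, 24 h after chemical dosing; total protein by 0.1% SRB staining after 10% TCA fixation, read at 560 nm. Positive-direction fitting versus DMSO baseline.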

[7] = read-out: Macrophage colony-stimulating factor (MCSF), CSF1 (gene 1435); test: BSK_IMphg_MCSF: BioMAP Diversity Plus: IMphg Assay for Macrophage colony-stimulating factor (MCSF) Biomarker Activity (AID 2284293); conditions: primary human endothelial cells with macrophages
Procedure, shortened: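 Co-culture of human venular endothelial cells and macrophages, 24 hours of chemical exposure. M-CSF quantified by ELISA, with parallel SRB total-protein staining for cytotoxicity; activity fitted relative to DMSO.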

[8] = BSK_IMphg_SRB.Mphg: Macrophage Viability Assessment in the BioMAP Diversity Plus: IMphg Assay (AID 2284295); conditions: primary human endothelial cells with macrophages
Procedure, shortened: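 Venular endothelial cells co-cultured with macrophages, read 24 h after dosing. Total protein measured by 0.1% SRB staining after 10% TCA fixation, absorbance at 560 nm. Fitted in positive direction against DMSO baseline.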

[9] = read-out: Thrombomodulin, THBD (gene 7056); test: BSK_LPS_Thrombomodulin: BioMAP Diversity Plus: LPS Assay for Thrombomodulin Biomarker Activity (AID 2284296); conditions: primary human HUVEC with PBMC
Procedure, shortened: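 Human umbilical vein endothelial cells co-cultured with PBMC and stimulated with LPS; cell-surface thrombomodulin measured by ELISA 24 hours after compound. Gain or loss versus DMSO; cytotoxicity checked by SRB staining in parallel cultures.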

CD69, CD69 (gene 969) = test: BSK_LPS_CD69: BioMAP Diversity Plus: LPS Assay for CD69 Biomarker Activity (AID 2284303); conditions: primary human HUVEC with PBMC
Procedure, shortened: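 Human umbilical vein endothelial cells co-cultured with PBMC under LPS stimulation, chemical exposure 24 h; cell-surface CD69 measured by ELISA and fitted in the positive direction versus DMSO.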

[10] = Tanguay_ZF_120hpf_CRAN: Oregon State University Tanguay Lab 120 Hour Post-fertilization zebrafish Assay for Craniofacial Malformation (AID 2284397)
Procedure, shortened: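 Dechorionated Tropical 5D wild-type zebrafish embryos, one per well, were statically exposed from 6 to 120 hpf at 28C in 0.64% DMSO, with 5uM trimethyltin chloride as positive control. Craniofacial malformation was scored present/absent by brightfield microscopy, relative to DMSO.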

[11] = Tanguay_ZF_120hpf_AXIS: Oregon State University Tanguay Lab 120 Hour Post-fertilization zebrafish Assay for Axial Malformation (AID 2284398)
Procedure, shortened: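 Dechorionated 5D wild-type zebrafish embryos exposed statically, one per well, from 6 to 120 hpf at 28C, 0.64% DMSO. Axial malformation scored as present/absent by brightfield microscopy at 120 hpf; dead embryos not scored.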

[12] = Tanguay_ZF_120hpf_EDEM: Oregon State University Tanguay Lab 120 Hour Post-fertilization zebrafish Assay for Edema Malformation (AID 2284400)
Procedure, shortened: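 Dechorionated Tropical 5D wild-type embryos, one per well, statically exposed from 6 to 120 hpf at 28C in 0.64% DMSO. Edema scored present/absent by brightfield microscopy at 120 hpf; dead embryos not scored; fit versus DMSO.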

TTR (gene 7276) = test: CCTE_GLTED_hTTR_0.5uM: CCTE's human Transthyretin (hTTR) Inhibition Assay, with 0.5uM TTR, Great Lakes Toxicology and Ecology Division (GLTED) Lab (AID 2284320)
Procedure, shortened: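 Cell-free displacement assay in which human TTR at 0.5 uM was incubated with test chemical for 2 h. Displacement of the ANSA probe was read by fluorescence at 380 nm excitation/475 nm emission. Loss of signal was fitted in the positive direction versus DMSO.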

Measured: AC50

Chain of E-selectin (Homo sapiens) (P16581 whole entry, looked up): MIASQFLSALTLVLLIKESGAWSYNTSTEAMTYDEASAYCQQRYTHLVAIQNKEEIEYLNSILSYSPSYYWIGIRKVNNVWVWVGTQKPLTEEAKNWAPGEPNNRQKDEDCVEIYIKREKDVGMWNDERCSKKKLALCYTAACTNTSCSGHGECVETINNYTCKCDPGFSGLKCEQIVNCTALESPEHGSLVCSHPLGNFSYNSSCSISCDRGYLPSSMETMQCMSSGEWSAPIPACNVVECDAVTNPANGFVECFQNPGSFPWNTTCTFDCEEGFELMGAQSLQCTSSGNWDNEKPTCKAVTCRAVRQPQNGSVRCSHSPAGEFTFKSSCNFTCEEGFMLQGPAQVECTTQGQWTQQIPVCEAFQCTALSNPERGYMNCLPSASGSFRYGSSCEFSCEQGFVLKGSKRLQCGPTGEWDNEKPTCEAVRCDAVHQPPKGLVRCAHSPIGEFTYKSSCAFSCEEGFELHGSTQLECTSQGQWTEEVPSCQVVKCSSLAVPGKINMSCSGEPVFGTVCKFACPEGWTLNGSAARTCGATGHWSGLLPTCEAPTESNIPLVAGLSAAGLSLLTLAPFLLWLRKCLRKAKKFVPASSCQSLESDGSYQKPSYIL

CCCCCCCC/C=C\CCCCCCCC(=O)N(C)CC(=O)O
active: IYD (gene 389434) 58.2 µM | SERPINA7 (gene 6906) 5.56 µM
inactive: [1] | [2] | SRD5A2 (gene 6716)

COC(F)(C(F)F)C(F)(F)F (stereo unspecified)
not listed: IYD (gene 389434) | [1] | [2] | SRD5A2 (gene 6716) | SERPINA7 (gene 6906) | TTR (gene 7276)
inactive: all other assays above

O=S(=O)(OCC(F)(F)F)C(F)(F)C(F)(F)C(F)(F)C(F)(F)F
active: CD69, CD69 (gene 969) 30 µM and 890 nM | TTR (gene 7276) 1.4 µM
not listed: IYD (gene 389434) | [1] | [2] | SRD5A2 (gene 6716) | SERPINA7 (gene 6906)
inactive: all other assays above

CCN=c1cc2oc3cc(NCC)c(C)cc3c(-c3ccccc3C(=O)OCC)c-2cc1C
active: [1] 10 µM | [2] 0.603 µM | SRD5A2 (gene 6716) 6.06 µM
